The results in this text go back to PubChem BioAssay (Tox21).

Results filed as inconclusive are left out. Values without a mark were called inactive. Active and inactive are the calls of the source. Calls come from the whole dose curve.

Sequence of Retinoic acid receptor RXR-alpha (Homo sapiens) (P19793 whole entry, looked up): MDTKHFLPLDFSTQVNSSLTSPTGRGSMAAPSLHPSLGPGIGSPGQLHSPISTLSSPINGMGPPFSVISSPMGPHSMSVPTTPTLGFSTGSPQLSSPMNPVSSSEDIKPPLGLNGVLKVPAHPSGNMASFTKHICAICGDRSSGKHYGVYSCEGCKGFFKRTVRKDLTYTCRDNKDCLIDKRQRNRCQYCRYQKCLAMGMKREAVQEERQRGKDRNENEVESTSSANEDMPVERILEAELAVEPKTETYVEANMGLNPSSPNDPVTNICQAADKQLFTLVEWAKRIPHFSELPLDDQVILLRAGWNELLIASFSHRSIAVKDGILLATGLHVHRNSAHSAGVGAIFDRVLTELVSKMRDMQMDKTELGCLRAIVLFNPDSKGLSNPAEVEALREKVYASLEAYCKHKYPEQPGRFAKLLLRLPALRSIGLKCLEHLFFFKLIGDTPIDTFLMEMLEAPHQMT

Test system in one test: not listed separately
The test can be described thus: qHTS assay to identify small molecule agonists of the AP-1 signaling pathway - cell viability counter screen (AID 1159525). Note: nearly all actives have a fitted effect of over 55% in size. Note: potency is the fitted concentration of half-maximal effect. Particulars: ME-180 AP-1-bla cells viability, ATP luminescence, 5 h; series mostly up to 76.8 µM; viability change, negative = cytotoxic: at the top concentration. In a few lines: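 Same-well cytotoxicity counter screen of the Tox21 10K library in ME-180 cells. The readout is ATP-dependent luminescence after 5 h compound treatment. Data are normalised to DMSO and tetra n-octyl ammonium bromide controls.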
(In general: qHTS replaces the single test concentration by a dilution series.)
Consider `CN(C)C(=S)S`, for which the Potency was 38.9 µM (active).

In the case of `CC(C)OC(=O)C(O)(c1ccc(Cl)cc1)c1ccc(Cl)cc1`, the Potency was 34.7 µM (active).

In the case of `C[C@H]1CC[C@@H]2[C@@H](C)[C@H]3[C@H](C[C@H]4[C@@H]5CC=C6CC(O[C@@H]7O[C@H](CO)[C@H](O)[C@H](O[C@@H]8O[C@H](CO)[C@@H](O)[C@H](O)[C@H]8O)[C@H]7O[C@H]7O[C@@H](C)[C@H](O)[C@@H](O)[C@H]7O)CC[C@]6(C)[C@H]5CC[C@]34C)N2C1` (stereo not given in full), the Potency was 20.1 µM (active).

Consider `COc1cc(C=O)cc2c1[C@H](COC(N)=O)[C@]1(OC(C)=O)ON2C[C@H]2[C@@H]1N2C(C)=O`, for which the “viability change, negative = cytotoxic” value was -2.33%.

Take `COP(=O)(OC)SCn1c(=O)oc2cc(Cl)cnc21`: the “viability change, negative = cytotoxic” value was 0.279%.

Regarding `Cc1ccc(OP(=O)(Oc2ccccc2)Oc2ccccc2)cc1`, the “viability change, negative = cytotoxic” value is -29.4%.

`COc1ccc(OC)c(CC(C)N)c1` (stereo not given): the “viability change, negative = cytotoxic” value is 2.75%.

As to `BrC(Br)C(Br)(Br)Br`, the “viability change, negative = cytotoxic” value is -34.6%.

Turning to `CCOC(=O)OC1=C(c2cc(C)ccc2C)C(=O)NC12CCC(OC)CC2` (stereo not given), the “viability change, negative = cytotoxic” value is -29.2%.

For the compound `CCCCCCCCCCCCCCCCCCn1cc[n+](C)c1`, the “viability change, negative = cytotoxic” value is -3.47%.

`CCC(C)(C)C(=O)OC1=C(c2ccc(Cl)cc2Cl)C(=O)OC12CCCCC2`: the “viability change, negative = cytotoxic” value is 13%.

As to `c1ccc2c(c1)[nH]c1cnccc12`, the “viability change, negative = cytotoxic” value is -1.65%.

For `CCOP(=S)(OCC)OC(Cl)C(Cl)(Cl)Cl` (stereo not given), the “viability change, negative = cytotoxic” value is -2.96%.

Consider `Fc1cccc(Cl)c1CCl`, for which the “viability change, negative = cytotoxic” value was -9.87%.

Test system in another test: not listed separately
The test can be described thus: qHTS assay to identify small molecule agonists of the AP-1 signaling pathway (AID 1159526). Note: % is set by controls: 0 for no effect and ±100 for the full control effect. Particulars: ME-180 (cervical carcinoma) AP-1-bla reporter, beta-lactamase FRET ratio, 5 h; series mostly up to 76.8 µM; activation: at the top concentration.
In the case of `Oc1ccc(C(=C(Cl)Cl)c2ccc(O)cc2)cc1`, the “activation” value is -2.49%.

For the compound `CN(C)c1ccc(N=Nc2ccccc2)cc1`, the “activation” value is 9.84%.

Regarding `CCCCCCCCCCCCCN1CC(C)OC(C)C1` (stereo not given), the “activation” value is 0.534%.

For the compound `O=c1c(C2CC(c3ccc(-c4ccc(Br)cc4)cc3)Cc3ccccc32)c(O)sc2ccccc12` (stereo not given), the “activation” value was -12.3% [at 35.3 µM].

Take `CCCSP(=O)(OCC)SCCC`: the “activation” value was -5.04%.

Take `N#CC(Cl)Cl`: the “activation” value was -8.34%.

For `Cc1c(Cl)c(=O)oc2cc(OP(=O)(OCCCl)OCCCl)ccc12`, the “activation” value is -2.66% [at 35.3 µM].

With `COc1cc(C=O)cc2c1[C@H](COC(N)=O)[C@]1(OC(C)=O)ON2C[C@H]2[C@@H]1N2C(C)=O`, the “activation” value was -12.4%.

With `Cc1ccc(OP(=O)(Oc2ccccc2)Oc2ccccc2)cc1`, the “activation” value is -4.19%.

As for `COc1ccc(OC)c(CC(C)N)c1` (stereo not given), the “activation” value was -0.167%.

For the compound `BrC(Br)C(Br)(Br)Br`, the “activation” value is -1.21%.

Turning to `CCOC(=O)OC1=C(c2cc(C)ccc2C)C(=O)NC12CCC(OC)CC2` (stereo not given), the “activation” value is 1.33%.

Consider `CCCCCCCCCCCCCCCCCCn1cc[n+](C)c1`, for which the “activation” value is -11.8%.

As to `Fc1cccc(Cl)c1CCl`, the “activation” value is -1.75%.

A further test has as its target Retinoic acid receptor RXR-alpha (Homo sapiens) (UniProt P19793). Put plainly: qHTS assay to identify small molecule agonists of the RXR signaling pathway (AID 1159527). Note: % is set by controls: 0 for no effect and ±100 for the full control effect; nearly all actives have a fitted effect of over 35% in size. Conditions: HEK293T RXRa-UAS-bla, beta-lactamase ratio, 16 h; series mostly up to 76.8 µM; activation: at the top concentration. In a few lines: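 Agonist-mode beta-lactamase reporter assay: HEK 293T RXR-alpha-UAS-bla cells treated 16 hr at 37 C with compounds, 9-cis retinoic acid as positive control. LiveBLAzer FRET substrate, 405 nm excitation, 460/530 nm emission.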
With `N#CC(Cl)Cl`, the “activation” value is -3.32%.

Regarding `Cc1c(Cl)c(=O)oc2cc(OP(=O)(OCCCl)OCCCl)ccc12`, the “activation” value was 9.55% [at 35.3 µM].

With `COc1ccc(OC)c(CC(C)N)c1` (stereo not given), the “activation” value is 2.33%.

In the case of `CCC(C)(C)C(=O)OC1=C(c2ccc(Cl)cc2Cl)C(=O)OC12CCCCC2`, the “activation” value is -19.8%.

For the compound `c1ccc2c(c1)[nH]c1cnccc12`, the “activation” value was 5.14%.

On to `CCOP(=S)(OCC)OC(Cl)C(Cl)(Cl)Cl` (stereo not given), for which the “activation” value is -7.11%.

For the compound `Fc1cccc(Cl)c1CCl`, the “activation” value is 0.286%.
